Inconclusive results are not listed. Activity calls are given as the source filed them. Unless noted, the call rests on the fitted dose curve; in most records, active means well fitted curve in the direction sought with a large enough effect in the repeat runs; inconclusive means weak or mixed curves; inactive means no such curve, though single readings can be large; an effect the other way counts as inactive or inconclusive.
How the values were obtained:
[1] = biological target: Retinoic acid receptor RXR-alpha (Homo sapiens) (UniProt P19793); experiment: qHTS assay to identify small molecule agonists of the RXR signaling pathway (AID 1159527; calls by dose curve; further: nearly all actives have a fitted effect of over 35% in size)
Chain of Retinoic acid receptor RXR-alpha (Homo sapiens) (P19793 whole entry, looked up): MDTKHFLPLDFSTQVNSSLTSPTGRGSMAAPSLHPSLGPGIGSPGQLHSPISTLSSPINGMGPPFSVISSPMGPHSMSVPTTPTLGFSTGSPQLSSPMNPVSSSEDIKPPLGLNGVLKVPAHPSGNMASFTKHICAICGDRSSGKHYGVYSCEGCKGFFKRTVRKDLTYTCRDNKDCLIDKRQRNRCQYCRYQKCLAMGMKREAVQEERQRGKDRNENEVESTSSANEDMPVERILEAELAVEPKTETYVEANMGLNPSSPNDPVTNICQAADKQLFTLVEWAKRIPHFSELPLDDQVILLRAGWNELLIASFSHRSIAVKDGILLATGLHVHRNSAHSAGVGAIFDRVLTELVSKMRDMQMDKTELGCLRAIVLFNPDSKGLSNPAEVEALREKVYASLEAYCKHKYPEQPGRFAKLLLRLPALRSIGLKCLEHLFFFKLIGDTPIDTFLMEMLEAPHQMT
Method in brief: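 Cells plated at 2,000/well, rested 5 hr at 37 C, pin-dosed with DMSO compound solutions, incubated 16 hr, then loaded with B/G FRET substrate for 2 hr at RT before dual-emission fluorescence reading.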

[2] = qHTS assay to identify small molecule agonists of the RXR signaling pathway - cell viability counter screen (AID 1159529);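 further: HEK 293T cells carrying an RXR-alpha UAS beta-lactamase reporter; series mostly up to about 77 µM; nearly all actives have a fitted effect of over 50% in size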
Method in brief: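 Steps: seed RXR-alpha-UAS-bla HEK 293T cells in assay medium containing 2% charcoal-stripped FBS; incubate 5 hr; add compounds in DMSO; incubate 16 hr at 37 C; after the bla read, add CellTiter-Glo and read luminescence at 30 min.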

[3] = qHTS assay to identify small molecule antagonists of the retinoid acid receptor (RAR) signaling pathway - cell viability counter screen (AID 1159551); further: nearly all actives have a fitted effect of over 35% in size
Method in brief: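 C3RL4 RARE-luciferase line; cpds + retinol 1 uM final, 6 h, 37 C/5% CO2; CellTiter-Glo ATP luminescence, 30 min RT.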

[4] = qHTS assay to identify small molecule antagonists of the retinoic acid receptor (RAR) signaling pathway (AID 1159552; further: nearly all actives have a fitted effect of over 50% in size)
Method in brief: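 Retinol at 1 uM final stimulated RARE-luciferase expression in C3RL4 cells exposed to test compounds for 6 hr at 37 C. Reduced luminescence, read 30 min after detection reagent, indicated pathway antagonism.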
On the % scale 0 is the no-effect control and ±100 the full control effect.

COc1cc(OC)nc(NC(=O)NS(=O)(=O)c2ncccc2C(=O)N(C)C)n1
inactive: Potency [1] | Potency [2] | Potency [3]

O=C1CN=C(c2ccccc2)c2cc([N+](=O)[O-])ccc2N1
inactive: Potency [1] | Potency [2] | Potency [3]

Nc1ccccc1Cl
inactive: Potency [1] | Potency [2] | Potency [3]

NC1=NC(=O)C(c2ccccc2)O1 (configuration not stated)
inactive: Potency [1] | Potency [2] | Potency [3]

CCCCC(=O)Cl
inactive: Potency [1] | Potency [2] | Potency [3]

N#CCCC#N
inactive: Potency [1] | Potency [2] | Potency [3]

ClC(Cl)(Cl)C(Cl)(Cl)Cl
inactive: Potency [1] | Potency [2] | Potency [3]

CC1=C(C(=O)O)N2C(=O)[C@@H](N)[C@H]2SC1
inactive: activation [1] 0.217% [at 15.8 µM] | activity change, negative = cytotoxicity [2] 1.45% [at 15.8 µM] | activity change, negative = cytotoxicity [3] -0.0172% [at 19 µM]

O=C(CCN1CC1)OCC(CO)(COC(=O)CCN1CC1)COC(=O)CCN1CC1
inactive: Potency [1] | Potency [2] | Potency [3]

O=NN1CCN(N=O)CC1
inactive: Potency [1] | Potency [2] | Potency [3]

COc1cc(OC)nc(NC(=O)NS(=O)(=O)c2ncccc2OCC(F)(F)F)n1
inactive: Potency [1] | Potency [2] | Potency [3]

CCC(C)n1c(=O)[nH]c(C)c(Br)c1=O (configuration not stated)
inactive: Potency [1] | Potency [2] | Potency [3]

CCCCc1c(C)nc(NCC)[nH]c1=O
inactive: Potency [1] | Potency [2] | Potency [3]

Cc1cc(C)nc(Nc2ccccc2)n1
inactive: Potency [1] | Potency [2] | Potency [3] | Potency [4]

CCOP(=O)(N=C1SCCS1)OCC
inactive: Potency [1] | Potency [2] | Potency [3]

ClCC(Cl)Cl
inactive: Potency [1] | Potency [2] | Potency [3]

CC(N)=S
inactive: Potency [1] | Potency [2] | Potency [3]

Source: PubChem BioAssay (Tox21)
